The values that follow come from PubChem BioAssay (Tox21).

Values joined by “and” are separate entries in the source; they are usually repeats but may differ in a detail not shown here. Equal values may be shown once. Records with an inconclusive call do not appear. Some compounds were tested as several samples or in several runs, with calls that do not always agree. Active and inactive are the calls of the source. Unless noted, calls follow the shape of the dose curve; as a rule, active = well fitted curve in the direction sought with a large enough effect in the repeat runs; inconclusive = weak or mixed curves; inactive = no such curve, though single readings can be large; an effect the other way counts as inactive or inconclusive.

Assay [1] can be described thus: qHTS assay to identify small molecule agonists of the hypoxia (HIF-1) signaling pathway - cell viability counter screen (AID 1224844; calls by dose curve; also: nearly all actives have a fitted effect of over 50% in size; also: potency is read from the fitted curve at half-maximal effect). The essentials:
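Tox21 10K compounds were added to HRE-bla ME-180 cells (0.5% dialyzed FBS) and incubated 17 hrs at 37C; ATP-based CellTiter-Glo luminescence then reported cell viability in the same wells.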
In general terms: In qHTS, concentration-response curves come from the screen itself.

The nature of assay [2]: qHTS assay to identify small molecule agonists of H2AX (AID 1224845; active = well fitted activation curve with a large enough effect in the signal ratio in the repeat runs, not every such curve was filed as active; the % refers to the signal ratio; also: potency is read from the fitted curve at half-maximal effect). The essentials:
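Wild-type CHO-K1 cells, plated overnight, exposed 3hr at 37C to 15 concentrations (0.76% DMSO final). Lysed, then HTRF anti-pH2AX (S139) cryptate and anti-H2AX-d2 antibodies, 24 hr room temperature; 665/620 nm emission read.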

Assay [3] can be described thus: qHTS assay to identify small molecule agonists of H2AX - cell viability counter screen (AID 1224847; calls by dose curve; also: nearly all actives have a fitted effect of over 30% in size; also: potency is read from the fitted curve at half-maximal effect). A digest of the protocol: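 Cells plated first: CHO-K1, 1000 per well in 10% FBS medium, incubated overnight at 37C. Then 15-point compound titration added (final DMSO 0.76%) for 3 hr. Finally CellTiter-Glo added and luminescence read.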
Assay [4] in a line: qHTS RealTime-Glo MT Cell Viability Assay in HepG2 cells - 24 hour (AID 1224867). Also: nearly all actives have a fitted effect of over 50% in size. Also: potency is read from the fitted curve at half-maximal effect. A digest of the protocol:
(§1)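 Cells + NanoLuc/prosubstrate dispensed (600 cells/well) → 5 h at 37 C/5% CO2 → compounds in DMSO transferred → 40 h incubation at 37 C, luminescence read at 0, 8, 16, 24, 32, 40 h.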

Assay [5] can be described thus: qHTS RealTime-Glo MT Cell Viability Assay in HEK293 cells - 32 hour (AID 1224868). Also: nearly all actives have a fitted effect of over 50% in size. Also: potency is read from the fitted curve at half-maximal effect. The essentials:
(§2)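 Tox21 10K qHTS, HEK293, 600 cells/well, RealTime-Glo reagent co-dispensed with cells; 5 h preincubation, compound by pintool, 37 C, luminescence at 0–40 h.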

Assay [6] is described as follows: A CellTox Green Cytotoxicity Assay to monitor cytotoxicity in HEK293 cells - 0 hour (AID 1224869). Also: % is scaled to controls: 0 for no effect and ±100 for the full control effect; nearly all actives have a fitted effect of over 50% in size. The essentials:
(§3)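 Cytotoxicity was tracked continuously in HEK293 cells by a DNA-binding dye excluded from viable cells. Compounds were transferred in DMSO 5 h after seeding; fluorescence was recorded at intervals up to 40 h.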

Assay [7] in a line: qHTS RealTime-Glo MT Cell Viability Assay in HepG2 cells - 40 hour (AID 1224870). Also: nearly all actives have a fitted effect of over 50% in size. Also: potency is read from the fitted curve at half-maximal effect. The essentials: (§4)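 HepG2 cells (600/well) mixed with RealTime-Glo MT reagent, settled 5 h at 37 C/5% CO2 before compound addition. Nonlytic NanoLuc luminescence from viable-cell prosubstrate reduction read repeatedly during 40 h treatment at 37 C.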
Assay [8] can be described thus: qHTS RealTime-Glo MT Cell Viability Assay in HEK293 cells - 16 hour (AID 1224872). Also: nearly all actives have a fitted effect of over 50% in size. Also: potency is read from the fitted curve at half-maximal effect. The essentials: as §2
Assay [9] can be described thus: A CellTox Green Cytotoxicity Assay to monitor cytotoxicity in HEK293 cells - 24 hour (AID 1224875). Also: nearly all actives have a fitted effect of over 45% in size. Also: potency is read from the fitted curve at half-maximal effect. As to activity change: % is scaled to controls: 0 for no effect and ±100 for the full control effect. A digest of the protocol: as §3
The nature of assay [10]: A CellTox Green Cytotoxicity Assay to monitor cytotoxicity in HepG2 cells - 16 hour (AID 1224876). Also: nearly all actives have a fitted effect of over 45% in size. Also: potency is read from the fitted curve at half-maximal effect. The essentials: (§5)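 Real-time, homogeneous cytotoxicity readout: dead-cell DNA staining by CellTox Green in HepG2 monolayers, fluorescence measured at timed intervals up to 40 h of continuous compound exposure.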
Assay [11] in a line: qHTS RealTime-Glo MT Cell Viability Assay in HepG2 cells - 32 hour (AID 1224877). Also: nearly all actives have a fitted effect of over 55% in size. Also: potency is read from the fitted curve at half-maximal effect. A digest of the protocol: as §1
Assay [12] can be described thus: A CellTox Green Cytotoxicity Assay to monitor cytotoxicity in HepG2 cells - 24 hour (AID 1224878). Also: nearly all actives have a fitted effect of over 45% in size. Also: potency is read from the fitted curve at half-maximal effect. As to Cytotoxicity: % is scaled to controls: 0 for no effect and ±100 for the full control effect. The essentials:
as §5

The nature of assay [13]: A CellTox Green Cytotoxicity Assay to monitor cytotoxicity in HepG2 cells - 40 hour (AID 1224879). Also: nearly all actives have a fitted effect of over 40% in size. Also: potency is read from the fitted curve at half-maximal effect. A digest of the protocol: as §5
A short description of assay [14]: qHTS assay to identify small molecule antagonists of the estrogen related receptor (ERR) signaling pathway from Tox21 library (AID 1224848). A digest of the protocol:
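ERR reporter cell line (from NTP) seeded 2,000 cells/well, rested 6 h at 37 C/5% CO2, then pin-dosed with compounds in DMSO. After 18 h at 37 C, ONE-Glo added; luminescence read after 30 min at room temperature.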

Assay [15] can be described thus: qHTS assay to identify small molecule agonists of the estrogen related receptor (ERR) signaling pathway from Tox21 library (AID 1224849; calls by dose curve; also: % is scaled to controls: 0 for no effect and ±100 for the full control effect; nearly all actives have a fitted effect of over 15% in size). The settings on record: ERR reporter cell line, ONE-Glo luciferase, 18 h; at 92.4 µM (top of the series) unless noted. The essentials: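 Agonist signal is luciferase luminescence from an ERR reporter cell line treated 18 h at 37 C with DMSO-dissolved compounds, read 30 min after ONE-Glo addition at room temperature.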

Assay [16] in a line: A CellTox Green Cytotoxicity Assay to monitor cytotoxicity in HEK293 cells - 40 hour (AID 1224871). Also: nearly all actives have a fitted effect of over 45% in size. Also: potency is read from the fitted curve at half-maximal effect. A digest of the protocol:
as §3

Assay [17] can be described thus: qHTS RealTime-Glo MT Cell Viability Assay in HepG2 cells - 8 hour (AID 1224873). Also: nearly all actives have a fitted effect of over 55% in size. Also: potency is read from the fitted curve at half-maximal effect. A digest of the protocol: as §4
The nature of assay [18]: qHTS RealTime-Glo MT Cell Viability Assay in HEK293 cells - 0 hour (AID 1224880). A digest of the protocol: (§6)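 Nonlytic bioluminescent viability monitoring. HEK293 at 600 cells/well with reagent; 5 h settle; compound transfer by pintool; plates held at 37 C and read at set time points.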
The nature of assay [19]: qHTS assay to identify small molecule agonists of the hypoxia (HIF-1) signaling pathway (AID 1224846; active = well fitted activation curve with a large enough effect in the signal ratio in the repeat runs, not every such curve was filed as active; the % refers to the signal ratio; also: % is scaled to controls: 0 for no effect and ±100 for the full control effect). A digest of the protocol: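 Steps: seed ME-180 HRE-bla cells (2,000/well, 0.5% dialyzed FBS); incubate 5 hrs at 37C; pin-transfer compounds or DMSO; incubate 17 hrs; add LiveBLAzer B/G substrate CCF4-AM; measure reporter activation by FRET.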
The nature of assay [20]: qHTS RealTime-Glo MT Cell Viability Assay in HEK293 cells - 40 hour (AID 1224874). To be noted: RealTime-Glo luminescence; max response: stronger effect = lower value. A digest of the protocol: as §6

Consider `CCCCCCCCCCCCCCCC[N+](C)(C)C`, for which the Potency entry in assay [1], in [2] and in assay [6] was “inactive” each time. Besides, the Potency in [3] is 54.6 µM (active) and 101 µM (active) and 49.2 µM (active); in [4], “inactive and 49 µM (active) and 23.9 µM (active)”; in assay [5], 9.42 µM (active) and 21.9 µM (active) and 8.49 µM (active); in [7], 24.5 µM (active) and 21.3 µM (active); in assay [8], 10.6 µM (active) and 21.9 µM (active); in assay [9] it was 23.7 µM (active) and 43.6 µM (active) and 19 µM (active). Moreover, the Potency was 23.7 µM (active) and 49 µM (active) and 23.9 µM (active) in assay [10]; 43.6 µM (active) and 23.9 µM (active) in [11]; 21.1 µM (active) and 23.9 µM (active) in [12]; 21.1 µM (active) and 13.8 µM (active) and 21.3 µM (active) in assay [13].
Turning to `COc1cc(C=O)cc2c1[C@H](COC(N)=O)[C@]1(OC(C)=O)ON2C[C@H]2[C@@H]1N2C(C)=O`, the Potency is 3.89 µM (active) in [1]; 63.5 µM (active) in assay [2]; 273 nM (active) in assay [14]; 54.9 nM (active) in assay [5]; 110 nM (active) in [12]; 77.6 nM (active) in assay [13]. Moreover, the Potency entry in assay [3], in assay [6], in assay [16], in assay [17], in assay [9] and in [10] was “inactive” in each case. Further, the Potency entry in assay [18] is “inactive”. Further, the activity change, positive = activation in assay [15] was -41% (inactive).
As to `ClCc1ccc(Cl)cc1Cl`, the Potency entry in assay [1], in assay [2], in [3], in assay [7], in [8] and in assay [17] was “inactive” in each case. Also, the Potency result in assay [11], in assay [12], in assay [13] and in assay [18] was “inactive” in each case. Further, in assay [19], the result was inactive.
Regarding `N#CSCSC#N`, the Potency in assay [1] was 17.8 µM (active) and 8.62 µM (active); in assay [2] it was 15.8 µM (active); in assay [3] it was 51.6 µM (active) and 50 µM (active); in assay [14] it was 27.9 µM (active) and 60.5 µM (active); in assay [4], 50.1 µM (active) and 19.3 µM (active); in assay [5], 12.6 µM (active) and 21.7 µM (active). In addition, the Potency in assay [7] is 50.1 µM (active) and 21.7 µM (active); in [16], 19.3 µM (active); in [8] it was 12.6 µM (active) and 15.3 µM (active); in assay [17] it was 21.7 µM (active); in assay [20], 11.2 µM (active) and 21.7 µM (active); in assay [9], 54.4 µM (active). Also, the Potency in assay [10] is 56.2 µM (active) and 24.3 µM (active); in assay [11], 50.1 µM (active) and 19.3 µM (active); in assay [12], 50.1 µM (active) and 19.3 µM (active); in assay [13] it was 39.8 µM (active) and 17.2 µM (active). Further, the activity change, positive = activation in assay [15] is -81.6% (inactive) and -76.5% (inactive). Also, the Potency entry in assay [6] and in assay [18] was “inactive” throughout.
`CCCCN(CCCC)C(=S)[S-].CCCCN(CCCC)C(=S)[S-].[Zn+2]`: the Potency in assay [1] is 15.5 µM (active); in assay [3], 80 µM (active); in assay [14], 12200 nM (active); in [4] it was 34.7 µM (active); in assay [5] it was 11000 nM (active); in [7], 24.5 µM (active). Further, the Potency was 15.5 µM (active) in [16]; 12.3 µM (active) in assay [8]; 21.9 µM (active) in [17]; 11 µM (active) in assay [20]; 21.9 µM (active) in [9]; 48.9 µM (active) in [10]. For the same compound, the Potency in assay [11] was 24.5 µM (active); in assay [12] it was 34700 nM (active); in assay [13], 24500 nM (active). Also, the Potency result in assay [2], in [6] and in [18] was “inactive” each time. Besides, the activity change, positive = activation in assay [15] was -74.5% (inactive).
For the compound `Cc1ccc(OP(=O)(Oc2ccccc2)Oc2ccccc2)cc1`, the Potency result in assay [1], in [2], in assay [4], in assay [5], in assay [7] and in assay [16] was “inactive” throughout. For the same compound, the Potency result in [8], in assay [9], in assay [10], in assay [11], in assay [12] and in assay [13] was “inactive” each time. In addition, in [18], the Potency result is “inactive”. In [19], the outcome was inactive. Further, the activity change, positive = activation in assay [15] was -20.3% (inactive).
